From ChEMBL document CHEMBL4513216, “Probing the Open Global Health Chemical Diversity Library for Multistage-Active Starting Points for Next-Generation Antimalarials” (ACS Infect Dis, 2020) come the findings set out here.

SMILES strings stand for the structures. Among all 69,000 compounds or so, about 8,600 (12%) showed an effect of 50% or more. Only a selection was taken, and strong results are over-represented in it overall.

The subject of the experiment is Plasmodium berghei. The experiment can be described thus: Screen against P. berghei liver stage (PbLuc), transformed with Luciferase, at 10uM. The class given is functional, HepG2. As to conditions: tested at 10 uM.
For `CCN(C)S(=O)(=O)NCC1CCN(Cc2ccccc2C)CC1`, the INHIBITION is 24%.

Turning to `Cc1cc(C2CCCCN2C(=O)c2cccn2C)nc2nccn12` (stereo unspecified), the INHIBITION is on record as 18.3%.

As for `C/N=C1\c2cc3cc(OC)ccc3n2CCN1Cc1ccccc1`, the INHIBITION worked out at 83%.

Consider `CN(CC1(CO)CCC1)C(=O)C1CCC(=O)N(Cc2ccc(Cl)cc2)C1` (stereo unspecified), for which the INHIBITION worked out at 49%.

For the compound `CNC(=O)c1cnc(/C=C/c2cc(OC)c(OC)c(OC)c2)s1`, the INHIBITION was 53.5%.

For `CCc1nnc(CN(C)CC2CCCCC2)o1`, the INHIBITION turned out to be 61.1%.

For the compound `CN(CC(=O)NC1(C)CCS(=O)(=O)C1)Cc1ccc(F)c(F)c1` (stereo unspecified), the INHIBITION was 27.6%.

Turning to `CCC(=O)Nc1ccc2c(c1)C1(CCOCC1)CN2CCOC`, the INHIBITION was 55.7%.

On to `Cc1ccc(C(=O)N2CCN(Cc3cccs3)CC2)n1C`, for which the INHIBITION was found to be 19.4%.

Consider `C=C(C)CN1CCC(NC(=O)NCCc2ccc(N(C)C)cc2)CC1`, for which the INHIBITION is reported as 55.4%.

Turning to `O=C(NCCC1CN(Cc2c[nH]cn2)CCO1)Nc1ccccc1` (stereo unspecified), the INHIBITION was determined as 1.79%.

On to `Cc1cc2n(n1)[C@@H](C(F)(F)F)C[C@@H](C1CCN(C(=O)C(C)C)CC1)N2`, for which the INHIBITION is recorded as -26.2%.

In the case of `c1cnn(C2CN(c3nc(-c4ccncc4)nc4c3CCC4)C2)c1`, the INHIBITION worked out at 53.6%.

As for `CC(C)n1nc(CN2CCCC2=O)c2c1CN(C(=O)c1ccco1)C2`, the INHIBITION was determined as 39.5%.

With `CN1CCOC(CN(C(=O)CCc2ccco2)c2nccs2)C1` (stereo unspecified), the INHIBITION is reported as 43.3%.

`NC(=O)[C@H]1CCCN1C(=O)c1csc(-c2ccc(C(F)(F)F)cc2)n1`: the INHIBITION worked out at -2.25%.

Consider `O=C(c1ccc2c(c1)CCO2)N1CCN(c2cnccn2)CC1`, for which the INHIBITION is given as -32%.

As to `O=C(CCn1cncn1)N1CCC2(CC1)[C@H](O)C[C@@H]2OCCO`, the INHIBITION is given as 12.7%.

In the case of `CN(C)CCN1C(=O)CCC12CCCN(C(=O)C1CC=CC1)CC2` (stereo unspecified), the INHIBITION is on record as -38.1%.

As for `Cc1ccc(CNC(=O)c2nc3c(o2)CN(C(=O)c2cccnc2)C3)o1`, the INHIBITION was -21.1%.

As for `O=C(O)[C@]12CCCN(Cc3ccncc3)C[C@H]1CN(c1ncccn1)C2`, the INHIBITION is recorded as -20.1%.

As to `CC(=O)N1CCCCC1c1nc2c(c(NC3CCCC3)n1)CN(C)CC2` (stereo unspecified), the INHIBITION was 38.2%.

As to `Cc1occc1C(=O)N1C[C@@H](OCc2cccnc2)[C@H]2OCCC[C@@H]21`, the INHIBITION worked out at -63.1%.

For `CC(C)Nc1nc2c(s1)C(=O)CN(C)C2`, the INHIBITION was 35.2%.

As for `Cc1cc(NCC2CCN(c3ccccc3)C2)n2ncnc2n1` (stereo unspecified), the INHIBITION was 78.9%.

As for `CCN(CC(=O)NC(C)C)C(=O)c1ccc(-c2ccsc2)nc1C`, the INHIBITION is 47%.

With `NCC(=O)N1CCCCC1c1ccc(F)cc1` (stereo unspecified), the INHIBITION came out at 74%.

Consider `O=S(=O)(C1CC1)N1CCC2(CC1)CN(Cc1nccs1)CCO2`, for which the INHIBITION came to 23.3%.

Turning to `O=c1[nH]c(CCN2CCCC2Cn2cccn2)nc2ccccc12` (stereo unspecified), the INHIBITION worked out at 14.4%.

For `O=C(NCC1CCS(=O)(=O)C1)N(Cc1ccco1)C1CC1` (stereo unspecified), the INHIBITION is 38.2%.

On to `O=C(NCC(=O)N1CCN(c2ccccc2)CC1)c1sccc1C1CC1`, for which the INHIBITION is listed as 92%.

On to `COC(=O)c1ccc(-c2cc(C(F)(F)F)cc(N(C)C)n2)cc1`, for which the INHIBITION was 23.6%.

Regarding `CC(C)COC(C)C(=O)NCc1ccc(F)cc1` (stereo unspecified), the INHIBITION is listed as -27.8%.

For the compound `CC(CNS(C)(=O)=O)Oc1cccc(Cl)c1` (stereo unspecified), the INHIBITION is recorded as 23.8%.

With `CC(=O)c1ccc(CN2CCCC23CCN(c2ccccn2)CC3)cc1`, the INHIBITION is reported as 49.9%.

On to `Fc1ccc(CN2CCCC2Cn2cncn2)c2ncccc12` (stereo unspecified), for which the INHIBITION is 79.2%.

Regarding `O=C(Cc1cccs1)Nc1cnn(C2CCOC2)c1` (stereo unspecified), the INHIBITION is listed as 5.91%.

In the case of `COc1ccc(C)cc1-c1[nH]c2ccccc2c1C(=O)O`, the INHIBITION stood at 3.52%.

Consider `NC(=O)C1CCN(CCc2ccc(NCc3cccnc3)cc2)CC1`, for which the INHIBITION came to 25.3%.

Regarding `O=C(c1cc2c([nH]c1=O)CCC2)N1CCCC1c1ccc(F)cc1` (stereo unspecified), the INHIBITION is given as 20.6%.

Take `COCc1noc(-c2cc(Cl)c3c(c2)OCO3)n1`: the INHIBITION stood at -26.1%.

For `CC(C(=O)NCc1ccc2c(c1)OCCO2)n1cncn1` (stereo unspecified), the INHIBITION is 46.6%.

With `CN(c1ncc(C(=O)NCc2ccccc2)c(N)n1)C1CCCCC1`, the INHIBITION is recorded as 63.6%.

As to `Cc1nn(C)c(Cl)c1C1CCCN1C(=O)c1ccoc1C` (stereo unspecified), the INHIBITION amounted to -29.1%.

On to `CC(C)CNC(=O)C1=NOC2(CCN(Cc3ccc(C(C)C)cc3)C2)C1` (stereo unspecified), for which the INHIBITION is 80.2%.

In the case of `CCN(Cc1cccc2c1OCO2)C(=O)Nc1cn[nH]c1`, the INHIBITION is on record as -16%.

As for `Cn1cc(-c2ncnc3c2CCN(CC2CCOC2)CC3)cn1` (stereo unspecified), the INHIBITION is recorded as 25.8%.

In the case of `CN1CCCC[C@@H]2[C@H]1[C@@H](c1ccccc1)CCN2C(=O)c1ccncc1`, the INHIBITION stood at -4.51%.

As to `CSCC[C@H](NC(=O)CCn1ccc2c(Br)cccc21)C(=O)O`, the INHIBITION came out at -2.13%.

`O=C1CCCN1Cc1nnc2n1CCCN(Cc1ccco1)C2`: the INHIBITION is listed as -9.23%.

Consider `COc1ccc(CN(Cc2ccccn2)Cc2cncn2C)cc1`, for which the INHIBITION is reported as 23.9%.

`O=C(Nc1ccc(Cl)cn1)C1CCCN(Cc2ccccn2)C1` (stereo unspecified): the INHIBITION is 15.7%.

Take `CN(C)C(C(=O)Nc1nccs1)c1c(F)cccc1Cl` (stereo unspecified): the INHIBITION worked out at 50.8%.

For `O=C(c1ccccn1)N1CC(S(=O)(=O)c2ccc(Cl)cc2)C1`, the INHIBITION is recorded as -54.7%.

In the case of `Cc1ccc(NC(=O)NC(C)(C)c2noc(C)n2)cc1`, the INHIBITION is reported as 13.6%.

`CCC(CC)NC(=O)c1ccc2nnc(C3CCN(C(C)=O)C3)n2c1` (stereo unspecified): the INHIBITION was found to be 50.7%.

On to `Cc1cc(CC(=O)NC2CCCN(c3ccccc3F)C2=O)n[nH]1` (stereo unspecified), for which the INHIBITION is recorded as 13.6%.

Regarding `Cc1nc(NS(=O)(=O)c2cc(C)c(Br)cc2C)no1`, the INHIBITION is reported as 49.4%.

`Cc1ncc2c(n1)CN(CC(=O)Nc1ccc(Cl)cn1)CC2`: the INHIBITION came out at 46.2%.

As to `CCCS(=O)(=O)N1CCN(c2cc(-n3cnc(C)c3C)ncn2)CC1`, the INHIBITION is 27.2%.

Take `CO[C@H]1CCN(c2ncc(F)cn2)[C@@H]2CN(Cc3ccco3)C[C@H]12`: the INHIBITION is recorded as 49.1%.

On to `CC(C)CN1CCN(C(=O)NCc2cccnc2-n2cccn2)CC1`, for which the INHIBITION worked out at 11%.

For the compound `N#Cc1cc(F)c(NCCc2ccc(S(N)(=O)=O)cc2)c(F)c1`, the INHIBITION is given as 37.8%.

For `O=C(c1cc(F)cc(F)c1)N1CCC2(CC1)CC2`, the INHIBITION is on record as 73.2%.

As to `CCOCC(O)CN1CCN(C(=O)c2ccc(C)nc2)CC1` (stereo unspecified), the INHIBITION is 24.2%.

In the case of `CCc1ccc(C(=O)N2CCCCC2Cn2cccn2)o1` (stereo unspecified), the INHIBITION turned out to be -2.35%.

Regarding `O=C(CCOCC(F)(F)F)N1CCCC(n2ccnc2)C1` (stereo unspecified), the INHIBITION came to -63.3%.

Consider `c1ccc(Cn2cncn2)c(CNCC2CNc3ccnn3C2)c1` (stereo unspecified), for which the INHIBITION was determined as 36.4%.

Turning to `CCOC(=O)CCCNc1nc(C(C)(C)C)nc2c1cnn2C`, the INHIBITION was found to be 27.9%.

With `CNS(=O)(=O)c1cccc(CNc2ccc(C#N)cn2)c1`, the INHIBITION is reported as -14.9%.

As for `CN1C(=O)C[C@H]2[C@H]1CCN2Cc1cccc(C#N)c1`, the INHIBITION is 7.77%.
